tim23-1 inh: growth inhibitors of tim23-1 mutant yeast, primary screen, luminescence, uHTS. S. cerevisiae tim23-1 growth, BacTiter-Glo luminescence, 24 h. inhibition, % at 20 µM. actives 1.3% (n = 330,000);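 active = growth inhibition of the mutant yeast at or above 50%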;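 note: temperature-sensitive mutant grown at 25 °C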
tim10-1 inh: growth inhibitors of tim10-1 mutant yeast, primary screen, luminescence, uHTS | S. cerevisiae tim10-1 ts strain growth, BacTiter-Glo, 24 h | actives 2.2% (n = 330,000) | inhibition, % at 20 µM | AID 463190, 2010;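 active = inhibition of at least 40%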;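 note: mutant grown at 25 °C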
V-ATPase pHluor: regulators of yeast V-ATPase proton pumping, primary screen, pHLuorin cytosolic pH fluorescence; S. cerevisiae; response, % at 10 µM; actives 0.37% (n = 350,000); AID 504577, 2011; in the data active = response mostly above about 7.3%, no sharp cut-off; inactive = mostly below about 5.4%; note: actives read high
PfHsp90 yeast 2: growth inhibition of PfHsp90-expressing yeast, primary screen, antimalarial PfHsp90 inhibitor project, S. cerevisiae, BacTiter-Glo luminescence, single point, set 2. actives 0.32% (n = 310,000). inhibition, % at 9.4 µM. AID 504621, 2011. BacTiter-Glo ATP, 48 h; yeast lacking PDR1 and PDR3 efflux regulators;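 active = every replicate shows inhibition above about 80%, whatever the replicate mean, limit read from the data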
TIM10 inh: growth inhibitors of isogenic TIM10 control yeast, primary screen, counter-screen for tim10-1 yeast inhibitor project, luminescence, uHTS | S. cerevisiae TIM10 strain growth, BacTiter-Glo luminescence, 24 h | actives 1.4% (n = 330,000) | inhibition, % at 10 µM;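 active = inhibition of 40% or more at the single tested concentration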;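 note: wild-type TIM10 isogenic control strain grown at permissive 25 °C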
tim10-1 conf: growth inhibitors of tim10-1 mutant yeast, confirmation, single concentration, luminescence, S. cerevisiae. shares compounds with tim10-1 inh. actives 56% (n = 7,400). AID 463213, 2010. S. cerevisiae tim10-1 ts strain growth, BacTiter-Glo, 24 h. inhibition, % at 20 µM;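 active = inhibition of yeast growth at or above a set limit in either of two repeat tests at 20 µM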;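 note: tim10-1 mutant grown at permissive 25 °C to find synthetic lethal compounds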
tim10 confirm: growth inhibitors of wild-type TIM10 yeast, confirmation, counter-screen for tim10-1 synthetic lethality project, single concentration, luminescence, S. cerevisiae; shares compounds with TIM10 inh; S. cerevisiae tim10 strain growth, BacTiter-Glo luminescence, 24 h; inhibition, % at 10 µM; actives 63% (n = 4,600);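 active = inhibition of yeast growth at or above a set limit in either of two replicates at 10 µM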; note: this counterscreen used the strain with wild-type TIM10
Of the large screens only hits and unclear results are named; the others gave an inactive call (follow-up assays come after a bar, where shown). In the library only some 3.7% were active in any assay of this set; here they are far more common.

Oc1ccc(Br)cc1-c1cc(-c2ccccc2)n[nH]1	tim10-1 inh 47, TIM10 inh 58 | tim10-1 conf inactive | tim10 confirm inactive
O=C(CNC(=O)c1ccc(Cl)cc1Cl)OCn1nnc2ccccc2c1=O	none (no result: PfHsp90 yeast 2)
Cc1cc(NC(=O)C(C)Oc2ccc(Cl)cc2Cl)no1 (configuration not stated)	none
Cc1nc(SC2CC(=O)N(c3ccccc3)C2=O)nc2c1CCCC2 (configuration not stated)	none
COc1cc(Cl)c(S(=O)(=O)NCCCn2ccnc2)cc1Cl	none
CC1=C/C(=N\OC(=O)/C=C/c2ccccc2)C(C)=CC1=O	tim10-1 inh 46, TIM10 inh 43 | tim10-1 conf inactive | tim10 confirm inactive
CCc1c(N)nc(N)nc1Nc1ccccc1C	none (no result: tim23-1 inh, tim10-1 inh, TIM10 inh)
O=C(Nc1cccc(C(F)(F)F)c1)c1ccc(Cn2cc(Br)cn2)o1	tim10-1 inh 42.7, TIM10 inh 41.9 | tim10-1 conf 34.6 | tim10 confirm 43.4
Cc1ccc(CC(=O)O/N=C(\N)Cc2ccc([N+](=O)[O-])cc2)cc1	tim10-1 inh 73, TIM10 inh 60 | tim10-1 conf 77 | tim10 confirm 63
NC(=O)C1CCN(C(=O)c2ccc3c(=O)n(Cc4ccco4)c(SCC(=O)c4ccc(F)cc4)nc3c2)CC1	none (no result: V-ATPase pHluor, PfHsp90 yeast 2)
COc1ccc2cc3cc(C(=O)Nc4ccccc4N4CCN(C)CC4)oc3nc2c1	tim10-1 inh 55.3, TIM10 inh 44.1 | tim10-1 conf 44.0 | tim10 confirm inactive
COc1ccc(C(=O)Nc2ccc(S(=O)(=O)N3CCCCC3)cc2)cc1OC	tim10-1 inh 48.9, TIM10 inh 60.3 | tim10-1 conf 33.4 | tim10 confirm inactive
CCOC(=O)[C@H]1[C@H]2COc3ccccc3[C@@H]2N2C(=O)CN(CC3CCCO3)C(=O)[C@@]12C (some centres not stated)	none
COC(=O)c1c(N2C(=O)CC(Sc3ccccc3C(=O)O)C2=O)sc2c1CCCC2 (configuration not stated)	tim10-1 inh 46, TIM10 inh 46 | tim10-1 conf 47 | tim10 confirm inactive
O=C(NC(=S)Nc1ccccc1N1CCCCC1)c1cccs1	tim10-1 inh 42.6, TIM10 inh 52.4 | tim10-1 conf 33.6 | tim10 confirm 60.7
CCOC(=O)C1Nc2c(F)cc(C)cc2C2c3ccccc3CC12 (configuration not stated)	tim10-1 inh 48.8, TIM10 inh 46.4 | tim10-1 conf 55.3 | tim10 confirm 58.8
CC(=O)C[C@H](O)CC(=O)[C@@H]1OC(=O)CCCCCCCCc2ccccc21	none
O=C(Nc1cccc(C(F)(F)F)c1)c1cccnc1NCCc1ccccc1	tim10-1 inh 44.3, TIM10 inh 43.3 | tim10-1 conf 29.7 | tim10 confirm inactive
Cc1cc(=O)oc2cc(OCCCN3C(=O)c4ccccc4C3=O)ccc12	none
COc1ccc(/C=C2\Sc3ccc(C(=O)NCCCN4CCCC4)cc3N(C)C2=O)cc1OC	none
CCn1c2ccccc2c2cc(/C=N/n3cn[nH]c3=S)ccc21	tim10-1 inh 51.1, TIM10 inh 48.4 | tim10-1 conf 35.0 | tim10 confirm 49.0
CC1CCN(C(=O)COC(=O)C2CCN(S(=O)(=O)c3ccc(Cl)c(C(F)(F)F)c3)CC2)CC1	none
O=C1C2C(c3ccccc3)=NN(c3ccccc3)C2C(=O)N1c1ccccc1 (configuration not stated)	tim10-1 inh 59, TIM10 inh 59 | tim10-1 conf 49 | tim10 confirm inactive
Cc1nn(C)c(C(=O)NC(=S)Nc2ccc([N+](=O)[O-])cc2)c1Cl	tim10-1 inh 51.6, TIM10 inh 41.1 | tim10-1 conf 39.7 | tim10 confirm inactive
COc1cccc(/C=C2\CCCCC2=O)c1	none
CC(C)c1ccc(N2C(=O)CC(Sc3nc4ccccc4o3)C2=O)cc1 (configuration not stated)	tim10-1 inh 52.5, TIM10 inh 53.0 (no result: PfHsp90 yeast 2) | tim10-1 conf 46.3 | tim10 confirm 41.0
